Legend:
[1] = molecular target: Ribosomal protein S6 kinase alpha-6 (Homo sapiens) (UniProt Q9UK32); conditions: at 1 µM;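 note: each value is a mean inhibition of RSK4 from a GSK PKIS panel screen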
[2] = molecular target: T1, Serine/threonine-protein kinase Sgk1 (Homo sapiens) (UniProt O00141); conditions: at 0.1 µM
T1 sequence (whole entry): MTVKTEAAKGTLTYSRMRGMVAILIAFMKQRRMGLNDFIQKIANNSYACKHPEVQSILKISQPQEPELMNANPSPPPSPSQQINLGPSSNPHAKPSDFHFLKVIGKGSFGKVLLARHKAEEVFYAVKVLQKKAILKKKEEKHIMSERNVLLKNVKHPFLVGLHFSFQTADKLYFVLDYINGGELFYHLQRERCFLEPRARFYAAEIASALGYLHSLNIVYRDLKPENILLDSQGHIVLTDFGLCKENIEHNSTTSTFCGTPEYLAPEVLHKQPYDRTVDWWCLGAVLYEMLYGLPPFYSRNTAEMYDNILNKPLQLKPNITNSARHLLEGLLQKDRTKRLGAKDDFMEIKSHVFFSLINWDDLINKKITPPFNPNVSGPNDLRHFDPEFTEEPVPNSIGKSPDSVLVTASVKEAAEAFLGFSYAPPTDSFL

[3] = molecular target: T1, Serine/threonine-protein kinase Sgk1 (Homo sapiens); conditions: at 1 µM
[4] = molecular target: T2, Serine/threonine-protein kinase Sgk2 (Homo sapiens) (UniProt Q9HBY8); conditions: at 0.1 µM
T2 sequence (whole entry): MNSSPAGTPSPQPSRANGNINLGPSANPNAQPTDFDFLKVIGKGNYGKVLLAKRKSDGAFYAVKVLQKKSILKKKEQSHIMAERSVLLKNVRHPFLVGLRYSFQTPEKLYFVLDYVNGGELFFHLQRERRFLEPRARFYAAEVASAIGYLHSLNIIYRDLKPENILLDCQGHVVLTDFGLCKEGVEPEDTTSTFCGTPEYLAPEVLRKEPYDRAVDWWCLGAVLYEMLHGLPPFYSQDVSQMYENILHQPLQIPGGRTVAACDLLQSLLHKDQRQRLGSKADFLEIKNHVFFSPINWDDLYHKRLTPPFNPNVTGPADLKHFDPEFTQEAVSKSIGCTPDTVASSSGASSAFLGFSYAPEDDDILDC

[5] = molecular target: T2, Serine/threonine-protein kinase Sgk2 (Homo sapiens); conditions: at 1 µM
[6] = molecular target: T3, Serine/threonine-protein kinase Sgk3 (Homo sapiens) (UniProt Q96BR1); conditions: at 0.1 µM
T3 sequence (whole entry): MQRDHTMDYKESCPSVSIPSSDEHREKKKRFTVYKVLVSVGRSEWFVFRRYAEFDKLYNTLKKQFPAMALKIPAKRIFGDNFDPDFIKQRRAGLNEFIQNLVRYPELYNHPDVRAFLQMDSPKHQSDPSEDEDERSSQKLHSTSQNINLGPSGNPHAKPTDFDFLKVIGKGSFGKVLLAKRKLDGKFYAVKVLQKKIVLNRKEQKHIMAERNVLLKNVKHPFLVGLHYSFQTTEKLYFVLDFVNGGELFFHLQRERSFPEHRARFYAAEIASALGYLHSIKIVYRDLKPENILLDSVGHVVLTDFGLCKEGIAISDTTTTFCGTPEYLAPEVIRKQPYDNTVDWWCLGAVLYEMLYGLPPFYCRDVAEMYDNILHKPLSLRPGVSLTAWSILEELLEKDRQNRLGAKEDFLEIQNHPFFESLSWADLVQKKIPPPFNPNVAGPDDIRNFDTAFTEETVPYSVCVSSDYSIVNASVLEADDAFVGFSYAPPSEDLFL

[7] = molecular target: T3, Serine/threonine-protein kinase Sgk3 (Homo sapiens); conditions: at 1 µM
[8] = molecular target: 5'-AMP-activated protein kinase catalytic subunit alpha-1 (Homo sapiens) (UniProt Q13131); conditions: at 0.1 µM
[9] = molecular target: 5'-AMP-activated protein kinase catalytic subunit alpha-1 (Homo sapiens) (UniProt Q13131); conditions: at 1 µM
[10] = molecular target: 5'-AMP-activated protein kinase catalytic subunit alpha-2 (Homo sapiens) (UniProt P54646); conditions: at 0.1 µM
[11] = molecular target: 5'-AMP-activated protein kinase catalytic subunit alpha-2 (Homo sapiens) (UniProt P54646); conditions: at 1 µM
[12] = molecular target: T4, NUAK family SNF1-like kinase 1 (Homo sapiens) (UniProt O60285); conditions: at 0.1 µM
T4 sequence (whole entry): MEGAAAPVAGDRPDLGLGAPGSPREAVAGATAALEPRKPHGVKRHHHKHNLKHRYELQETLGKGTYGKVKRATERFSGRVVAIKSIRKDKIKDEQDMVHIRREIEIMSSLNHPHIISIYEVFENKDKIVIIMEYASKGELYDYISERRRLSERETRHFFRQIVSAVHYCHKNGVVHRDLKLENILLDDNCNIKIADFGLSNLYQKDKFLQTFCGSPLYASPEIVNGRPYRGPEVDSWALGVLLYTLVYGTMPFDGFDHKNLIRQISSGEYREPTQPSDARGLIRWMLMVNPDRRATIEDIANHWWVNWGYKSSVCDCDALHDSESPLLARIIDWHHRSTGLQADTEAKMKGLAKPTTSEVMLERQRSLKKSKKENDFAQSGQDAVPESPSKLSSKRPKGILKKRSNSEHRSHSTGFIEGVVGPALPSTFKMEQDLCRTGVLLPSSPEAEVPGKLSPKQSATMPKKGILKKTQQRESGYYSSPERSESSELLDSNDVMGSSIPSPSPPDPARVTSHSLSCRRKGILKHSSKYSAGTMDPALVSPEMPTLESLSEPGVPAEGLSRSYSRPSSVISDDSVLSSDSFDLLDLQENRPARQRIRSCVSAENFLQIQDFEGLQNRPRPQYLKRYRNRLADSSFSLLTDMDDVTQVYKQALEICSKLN

[13] = molecular target: T4, NUAK family SNF1-like kinase 1 (Homo sapiens); conditions: at 1 µM
[14] = molecular target: T5, Serine/threonine-protein kinase BRSK1 (Homo sapiens) (UniProt Q8TDC3); conditions: at 0.1 µM
T5 sequence (whole entry): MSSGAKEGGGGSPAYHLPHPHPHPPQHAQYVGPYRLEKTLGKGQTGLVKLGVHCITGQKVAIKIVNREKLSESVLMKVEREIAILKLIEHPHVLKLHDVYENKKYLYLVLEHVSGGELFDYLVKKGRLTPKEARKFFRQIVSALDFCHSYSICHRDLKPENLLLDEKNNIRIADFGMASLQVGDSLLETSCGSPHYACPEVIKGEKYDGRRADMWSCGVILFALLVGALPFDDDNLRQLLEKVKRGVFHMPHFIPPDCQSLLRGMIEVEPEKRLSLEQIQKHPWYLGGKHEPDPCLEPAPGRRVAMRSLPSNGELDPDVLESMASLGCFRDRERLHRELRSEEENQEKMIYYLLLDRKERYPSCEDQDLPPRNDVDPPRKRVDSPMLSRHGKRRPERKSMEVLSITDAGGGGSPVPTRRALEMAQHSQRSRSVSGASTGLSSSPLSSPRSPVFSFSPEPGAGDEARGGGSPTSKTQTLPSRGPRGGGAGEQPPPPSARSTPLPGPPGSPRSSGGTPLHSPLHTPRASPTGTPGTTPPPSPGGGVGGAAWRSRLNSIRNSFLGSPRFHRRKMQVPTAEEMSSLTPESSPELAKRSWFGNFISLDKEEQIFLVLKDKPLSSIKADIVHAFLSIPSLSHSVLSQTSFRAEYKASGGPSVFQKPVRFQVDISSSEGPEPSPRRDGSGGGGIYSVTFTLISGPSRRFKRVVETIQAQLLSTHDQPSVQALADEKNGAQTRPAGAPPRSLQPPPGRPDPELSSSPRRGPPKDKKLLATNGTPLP

[15] = molecular target: T5, Serine/threonine-protein kinase BRSK1 (Homo sapiens); conditions: at 1 µM
[16] = molecular target: T6, Serine/threonine-protein kinase BRSK2 (Homo sapiens) (UniProt Q8IWQ3); conditions: at 0.1 µM
T6 sequence (whole entry): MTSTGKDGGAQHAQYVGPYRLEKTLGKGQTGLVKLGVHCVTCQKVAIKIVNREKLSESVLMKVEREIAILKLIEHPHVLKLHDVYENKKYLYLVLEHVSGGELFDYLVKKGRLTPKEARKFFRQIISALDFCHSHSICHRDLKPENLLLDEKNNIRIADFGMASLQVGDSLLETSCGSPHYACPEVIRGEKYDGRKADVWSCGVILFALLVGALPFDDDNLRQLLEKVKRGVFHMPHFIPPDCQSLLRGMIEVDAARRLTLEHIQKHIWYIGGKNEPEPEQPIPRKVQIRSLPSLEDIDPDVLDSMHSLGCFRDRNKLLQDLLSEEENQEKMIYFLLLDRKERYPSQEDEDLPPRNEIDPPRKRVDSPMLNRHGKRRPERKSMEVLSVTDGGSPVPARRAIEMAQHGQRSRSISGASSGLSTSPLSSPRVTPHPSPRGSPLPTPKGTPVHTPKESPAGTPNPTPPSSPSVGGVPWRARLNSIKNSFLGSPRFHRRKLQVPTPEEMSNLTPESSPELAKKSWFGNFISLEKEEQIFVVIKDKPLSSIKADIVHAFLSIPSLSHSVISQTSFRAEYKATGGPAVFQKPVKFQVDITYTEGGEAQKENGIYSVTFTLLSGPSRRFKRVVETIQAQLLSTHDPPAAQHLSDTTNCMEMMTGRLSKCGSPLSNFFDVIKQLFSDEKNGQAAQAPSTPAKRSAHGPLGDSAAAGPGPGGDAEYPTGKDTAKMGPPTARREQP

[17] = molecular target: T6, Serine/threonine-protein kinase BRSK2 (Homo sapiens); conditions: at 1 µM
[18] = molecular target: Calcium/calmodulin-dependent protein kinase type 1D (Homo sapiens) (UniProt Q8IU85); conditions: at 0.1 µM
[19] = molecular target: Calcium/calmodulin-dependent protein kinase type 1D (Homo sapiens) (UniProt Q8IU85); conditions: at 1 µM
[20] = molecular target: Calcium/calmodulin-dependent protein kinase type II subunit alpha (Homo sapiens) (UniProt Q9UQM7); conditions: at 0.1 µM;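 note: reported values are averages (mean inhibition of CAMK2A)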
Chain of Calcium/calmodulin-dependent protein kinase type II subunit alpha (Homo sapiens) (Q9UQM7 whole entry): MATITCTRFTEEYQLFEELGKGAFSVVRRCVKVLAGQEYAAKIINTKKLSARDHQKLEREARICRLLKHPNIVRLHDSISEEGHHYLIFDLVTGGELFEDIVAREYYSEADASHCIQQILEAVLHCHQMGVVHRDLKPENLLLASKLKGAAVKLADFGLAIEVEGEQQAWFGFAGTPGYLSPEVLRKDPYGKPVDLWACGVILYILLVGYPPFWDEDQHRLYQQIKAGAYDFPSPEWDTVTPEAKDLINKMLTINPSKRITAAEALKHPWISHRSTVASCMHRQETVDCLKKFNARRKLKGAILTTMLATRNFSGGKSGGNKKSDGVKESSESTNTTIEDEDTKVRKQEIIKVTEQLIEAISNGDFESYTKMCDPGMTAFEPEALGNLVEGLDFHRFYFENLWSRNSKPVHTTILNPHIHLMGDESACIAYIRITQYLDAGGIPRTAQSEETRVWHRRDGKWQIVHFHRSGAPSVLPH

Chain of 5'-AMP-activated protein kinase catalytic subunit alpha-1 (Homo sapiens) (Q13131 whole entry, looked up): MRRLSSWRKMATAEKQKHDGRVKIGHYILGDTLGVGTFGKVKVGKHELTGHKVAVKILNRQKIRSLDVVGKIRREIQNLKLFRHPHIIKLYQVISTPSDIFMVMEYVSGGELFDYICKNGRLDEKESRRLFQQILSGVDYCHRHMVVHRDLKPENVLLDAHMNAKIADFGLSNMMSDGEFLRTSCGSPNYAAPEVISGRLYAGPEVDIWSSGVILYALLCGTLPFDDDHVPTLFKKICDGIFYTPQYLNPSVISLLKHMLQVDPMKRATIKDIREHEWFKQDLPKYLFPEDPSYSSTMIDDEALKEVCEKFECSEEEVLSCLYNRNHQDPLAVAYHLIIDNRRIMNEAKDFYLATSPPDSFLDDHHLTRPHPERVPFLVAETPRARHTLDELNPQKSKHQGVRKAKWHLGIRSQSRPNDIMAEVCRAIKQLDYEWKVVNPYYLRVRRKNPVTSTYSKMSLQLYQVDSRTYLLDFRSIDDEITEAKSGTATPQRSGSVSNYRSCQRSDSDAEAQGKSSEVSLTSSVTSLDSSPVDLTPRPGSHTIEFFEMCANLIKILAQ
Chain of Calcium/calmodulin-dependent protein kinase type 1D (Homo sapiens) (Q8IU85 whole entry, looked up): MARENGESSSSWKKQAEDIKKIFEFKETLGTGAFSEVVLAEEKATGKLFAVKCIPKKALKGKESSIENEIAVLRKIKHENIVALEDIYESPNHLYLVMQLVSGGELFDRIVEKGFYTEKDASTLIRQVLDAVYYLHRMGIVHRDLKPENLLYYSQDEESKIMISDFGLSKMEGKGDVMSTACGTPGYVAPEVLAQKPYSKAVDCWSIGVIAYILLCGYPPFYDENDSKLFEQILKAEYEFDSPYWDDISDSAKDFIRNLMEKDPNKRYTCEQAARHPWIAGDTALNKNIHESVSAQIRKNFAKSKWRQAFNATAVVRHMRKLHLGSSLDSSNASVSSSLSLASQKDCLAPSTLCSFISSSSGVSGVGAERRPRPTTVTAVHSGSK
Chain of 5'-AMP-activated protein kinase catalytic subunit alpha-2 (Homo sapiens) (P54646 whole entry, looked up): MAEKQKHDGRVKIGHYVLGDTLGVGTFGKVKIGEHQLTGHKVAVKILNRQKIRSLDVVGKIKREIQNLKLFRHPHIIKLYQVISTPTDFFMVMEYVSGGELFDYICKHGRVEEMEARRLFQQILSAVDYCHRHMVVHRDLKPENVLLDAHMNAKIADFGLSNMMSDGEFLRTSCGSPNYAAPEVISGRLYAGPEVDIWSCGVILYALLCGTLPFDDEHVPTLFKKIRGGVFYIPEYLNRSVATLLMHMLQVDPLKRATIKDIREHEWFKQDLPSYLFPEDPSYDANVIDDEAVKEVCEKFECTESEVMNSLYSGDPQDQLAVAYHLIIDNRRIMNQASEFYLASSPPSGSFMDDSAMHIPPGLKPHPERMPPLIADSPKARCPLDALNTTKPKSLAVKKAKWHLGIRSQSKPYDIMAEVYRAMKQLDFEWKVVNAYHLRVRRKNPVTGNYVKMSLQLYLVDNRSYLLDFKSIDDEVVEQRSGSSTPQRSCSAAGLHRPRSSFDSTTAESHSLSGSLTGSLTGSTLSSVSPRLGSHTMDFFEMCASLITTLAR
Chain of Ribosomal protein S6 kinase alpha-6 (Homo sapiens) (Q9UK32 whole entry): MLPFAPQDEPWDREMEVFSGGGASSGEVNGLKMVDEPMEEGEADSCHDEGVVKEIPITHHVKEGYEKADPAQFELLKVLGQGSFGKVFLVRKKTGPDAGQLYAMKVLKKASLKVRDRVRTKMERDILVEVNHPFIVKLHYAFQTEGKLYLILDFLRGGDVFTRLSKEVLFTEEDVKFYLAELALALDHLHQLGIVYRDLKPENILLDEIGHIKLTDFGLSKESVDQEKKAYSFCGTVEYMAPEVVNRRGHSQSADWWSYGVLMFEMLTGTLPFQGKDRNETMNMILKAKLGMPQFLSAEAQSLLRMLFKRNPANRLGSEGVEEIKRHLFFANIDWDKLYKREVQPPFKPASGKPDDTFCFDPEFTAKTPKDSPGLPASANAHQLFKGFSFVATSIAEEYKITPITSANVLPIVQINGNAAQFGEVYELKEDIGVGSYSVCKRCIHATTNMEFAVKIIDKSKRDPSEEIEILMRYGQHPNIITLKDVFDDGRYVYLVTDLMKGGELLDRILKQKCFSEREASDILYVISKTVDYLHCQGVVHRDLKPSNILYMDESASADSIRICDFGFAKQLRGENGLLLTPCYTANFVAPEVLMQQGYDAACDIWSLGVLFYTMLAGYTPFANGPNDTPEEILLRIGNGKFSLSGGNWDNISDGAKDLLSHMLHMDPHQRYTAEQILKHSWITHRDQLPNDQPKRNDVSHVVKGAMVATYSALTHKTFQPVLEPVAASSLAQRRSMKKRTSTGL

COc1ccc2cc(-c3c(-c4ccncc4)nc(-c4ccc([S+](C)[O-])cc4C)n3C)ccc2c1 (stereo not given)
inhibition [1]: 0.61%
inhibition [2]: -0.3%
inhibition [3]: 0.17%
inhibition [4]: -1.2%
inhibition [5]: 0.22%
inhibition [6]: -0.05%
inhibition [7]: 0.65%
inhibition [8]: -0.62%
inhibition [9]: -0.8%
inhibition [10]: 3.22%
inhibition [11]: 1.05%
inhibition [12]: -1.98%
inhibition [13]: 4.95%
inhibition [14]: -0.02%
inhibition [15]: 3.28%
inhibition [16]: 0.33%
inhibition [17]: 3.47%
inhibition [18]: 0%
inhibition [19]: 1.15%
inhibition [20]: -2.89%

Fc1ccc(-c2ncn(C3CCNCC3)c2-c2ccnc(Oc3ccc(Oc4ccccc4)cc3)n2)cc1
inhibition [1]: 3.14%
inhibition [2]: 1.53%
inhibition [3]: 2.46%
inhibition [4]: 3.23%
inhibition [5]: 3.39%
inhibition [6]: 4.76%
inhibition [7]: 2.42%
inhibition [8]: 2.46%
inhibition [9]: 4.03%
inhibition [10]: 8.18%
inhibition [11]: 3.68%
inhibition [12]: 0.78%
inhibition [13]: 0.71%
inhibition [14]: 3.46%
inhibition [15]: -0.07%
inhibition [16]: 1.27%
inhibition [17]: 1.66%
inhibition [18]: -0.26%
inhibition [19]: 3.87%
inhibition [20]: 2.01%

COc1cccc(/C=N/Nc2ncnc3c2cnn3-c2cccc(OC)c2)c1
inhibition [1]: 1.54%
inhibition [2]: 1.88%
inhibition [3]: 1.38%
inhibition [4]: 1.32%
inhibition [5]: 2.15%
inhibition [6]: 2.71%
inhibition [7]: 2.43%
inhibition [8]: 1.52%
inhibition [9]: 2.74%
inhibition [10]: 5.39%
inhibition [11]: 2.83%
inhibition [12]: 1.95%
inhibition [13]: 3.7%
inhibition [14]: 0.47%
inhibition [15]: -0.97%
inhibition [16]: 1.04%
inhibition [17]: 2.41%
inhibition [18]: -0.14%
inhibition [19]: 0.89%
inhibition [20]: 0.99%

Source: ChEMBL document CHEMBL1961873, “Compounds: GSK PKIS; Assays: Nanosyn kinase panel” (2012)
